# In the library only some 3.5% were active in any assay of this set; here they are far more common.
# FBW7 act: human FBW7 E3 ligase activation, primary screen. actives 0.13% (n = 650,000). AlphaScreen FBW7–phospho-cyclin E peptide binding, activator screen. normalized activity (activation), % at 26.1 µM. Q969H0. AID 1259310; in the data active = normalized activity above about 1.9%;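 also: purified mutant Fbw7 with reduced substrate affinity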
# TEAD-YAP inh: TEAD-YAP interaction inhibition | HEK-TIYL cells, TEAD-Gal4/YAP UAS-luciferase luminescence | inhibition, % at 9.12 µM | actives 1.4% (n = 640,000) | AID 1259422; in the data active = inhibition above about 32%;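 also: 0% = median of test compound wells and 100% = reference inhibitor wells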
# MITF inh: human MITF inhibition, primary screen. AlphaScreen MITF homodimerization, bead proximity signal. inhibition, % at 2.6 µM. actives 0.91% (n = 650,000); in the data active = inhibition above about 50%;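 also: 0% = vehicle wells with protein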
# Target sequence (O75030 whole entry, looked up): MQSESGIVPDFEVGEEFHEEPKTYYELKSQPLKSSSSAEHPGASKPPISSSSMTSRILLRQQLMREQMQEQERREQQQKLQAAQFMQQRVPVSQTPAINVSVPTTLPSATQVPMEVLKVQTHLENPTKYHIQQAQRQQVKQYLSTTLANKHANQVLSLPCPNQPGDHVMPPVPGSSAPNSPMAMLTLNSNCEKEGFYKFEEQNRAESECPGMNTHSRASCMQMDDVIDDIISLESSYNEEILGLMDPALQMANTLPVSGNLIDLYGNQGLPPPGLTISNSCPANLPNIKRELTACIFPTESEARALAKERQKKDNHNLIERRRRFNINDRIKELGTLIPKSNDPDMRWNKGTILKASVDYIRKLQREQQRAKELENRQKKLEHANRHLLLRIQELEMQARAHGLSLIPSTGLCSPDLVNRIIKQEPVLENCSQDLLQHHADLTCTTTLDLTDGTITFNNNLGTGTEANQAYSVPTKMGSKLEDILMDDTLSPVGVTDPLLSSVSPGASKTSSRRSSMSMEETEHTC
# GPR151 ag: activators of human GPR151; PathHunter beta-arrestin GPR151 cells, luminescence; activation, % at 11.2 µM; actives 1% (n = 650,000); AID 1508602; in the data active = activation above about 4.9%;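 also: 0% = median of compound wells and 100% = cells with positive control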
# MITF inh conf: confirmation of human MITF inhibitors; shares compounds with MITF inh; AlphaScreen MITF homodimerization, biotin/His-MITF beads; inhibition, % at 2.6 µM; actives 16% (n = 4,700); AID 1259372;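 active = inhibition above a cutoff derived from the DMSO control wells, cut at about 28% in these data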;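 also: 0% = MITF dimer wells with DMSO only; inhibitors lower the bead chemiluminescence by keeping MITF from dimerizing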
# AlphaScreen DR: optically interferes with AlphaScreen signal in dose response | shares compounds with MITF inh | AlphaScreen optical interference counterscreen, cell-free | IC50, µM | actives 6% (n = 480) | AID 1259373; call rule not given here
# AlphaScreen intf2: counter-screen: compounds optically interfering with AlphaScreen. actives 7.6% (n = 4,700). shares compounds with MITF inh. LysRS AlphaScreen counterscreen, signal interference, triplicate. inhibition, % at 2.6 µM;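 active = inhibition above a cutoff derived from the DMSO control wells, cut at about 30% in these data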
# Numbers without * were called inactive; nt = no result given.
SMILES,FBW7 act,TEAD-YAP inh,MITF inh,GPR151 ag,MITF inh conf,AlphaScreen intf2,others
O=C(c1ccncc1)N1CCN(Cc2ccccc2F)CC1,0,-5,78*,-1,3,12,
CC1(C)C(=O)OC(c2ccc(Br)cc2)C2(CCCCC2)C1=O (stereo not given),0,2,13,-1,nt,nt,
Cc1oc(-c2ccccc2Cl)nc1CSCC(=O)NC1CCCC1,0,-4,6,2,nt,nt,
CCc1ccc(CN2CCN(S(=O)(=O)c3ccccc3)CC2)cc1,0,1,55*,-1,4,4,
CC(=O)N1CCc2cc(Br)cc(S(=O)(=O)NC3CCCC3)c21,0,3,8,1,nt,nt,
O=C(N/N=C/c1c(O)ccc2ccccc12)c1c[nH]c2ccccc12,0,8,7,3,nt,nt,
CCOc1ccc(C(=O)Nc2ccc(-c3nc4ncccc4o3)cc2)cc1[N+](=O)[O-],0,-1,6,2,nt,nt,
Cc1ccnc(N2C3CCC2CC(O)(c2ccccc2)C3)n1 (stereo not given),0,8,53*,-1,12,13,
C[C@H](NC(=O)N[C@H]1C[C@H]2C(=O)N[C@@H](CSCc3ccccc3)C(=O)N2C1)c1ccccc1,0,1,-11,-1,nt,nt,
Cc1ccccc1CN1CCC(N2CCN(CCO)CC2)CC1,0,-9,59*,1,-10,-2,
COc1ccc(C(=O)Nc2sc(C)c(C)c2C#N)cc1[N+](=O)[O-],0,6,74*,-1,-6,-6,
OC1CCN(c2cc(-c3cccnc3)nc(-c3ccccc3)n2)CC1,0,12,71*,-1,5,12,
Cc1cc(C)cc(N=c2c([N+](=O)[O-])nn(-c3ccc4c(c3)OCCO4)n2O)c1,0,-3,9,2,nt,nt,
CCn1c(N2CCC(C(=O)NCCO)CC2)nc2ccccc21,0,-2,0,0,nt,nt,
N#CC1=C(SCC(=O)Nc2cccc(Br)c2)NC(=O)CC1c1cccs1 (stereo not given),0,-4,-16,0,nt,nt,
CN(C)CCNCC(=O)Nc1ccc(CN2CCCCC2)cc1,0,3,94*,0,9,16,
O=C(NNC(=S)Nc1cccc([N+](=O)[O-])c1)c1ccccn1,-2,-12,115*,-1,116*,100*,
COc1ccccc1C1(NC(=O)CCCCC2SCC3NC(=O)NC32)CCCC1 (stereo not given),-1,-4,105*,3,66*,9,AlphaScreen DR=4.9*
CCOC(=O)C1=C(C)NC2=C(C(=O)CC(c3ccc(OC)c(OC)c3)C2)C1c1cccc([N+](=O)[O-])c1 (stereo not given),0,5,-1,-1,nt,nt,
Cc1nnc(SCC(=O)c2ccc([N+](=O)[O-])cc2)n(N)c1=O,0,6,7,-1,nt,nt,
COc1ccc(CN(C)CCN(C)C)cc1C,0,0,58*,-1,3,16,
COC(CNC1CCCc2c1[nH]c1ccc(C)cc21)OC (stereo not given),0,14,2,0,nt,nt,
Cc1cc(=O)[nH]c(N/N=C/c2cccc(Cl)c2Cl)n1,1,1,79*,-1,-3,7,
CCCCOc1cccc(NC(=O)CCSc2nncn2C)c1,0,0,-2,2,nt,nt,
COCCN1CCCc2ccc(NS(=O)(=O)c3ccc(C)c(C)c3)cc21,0,7,-6,-1,nt,nt,
SMILES,FBW7 act,TEAD-YAP inh,MITF inh,GPR151 ag,MITF inh conf,AlphaScreen intf2,others
CCOC(=O)c1c(NC(=O)CSc2nnc(-c3ccco3)o2)sc(C(C)=O)c1C,0,-6,0,0,nt,nt,
C=CCc1cccc(C)c1OCCCN1CCCC1,1,8,57*,0,16,16,
COc1ccc(OC)c(/C=C2\N=C(c3ccccc3OC)OC2=O)c1,0,-11,13,1,nt,nt,
Cc1cc(OCCN2CCNCC2)cc(C(C)C)c1,0,-3,66*,2,-2,20,
Cc1ccc(CN(Cc2ccc(C(=O)NO)cc2)S(=O)(=O)c2ccccc2)cc1,0,-4,-2,0,nt,nt,
CCN1CCN(CC(=O)Nc2ccc(F)cc2)CC1,0,-1,83*,0,17,21,
O=c1c2ccccc2nc(SCc2cc(F)cc3c2OCOC3)n1C1CCCCC1,0,2,69*,-2,10,-1,
CCN1CCN(CCOc2cccc(Oc3ccccc3)c2)CC1,0,0,74*,1,7,11,
COc1ccc(/C=N/NC(=S)Nc2cccc(C(=O)O)c2)c(OC)c1,0,4,-4,-2,nt,nt,

# From PubChem
